According to PubChem BioAssay (EPA / NIEHS):
Inconclusive results are not listed. Active and inactive are the calls of the source. The calls were made as follows, unless noted: active = hit-call score of the fitted dose curve at least 0.9, where 1 is the maximum; inconclusive = response in the unintended direction; inactive = score below 0.9.

Assays:
[1] = TOX21_p53_BLA_p2_viability: Viability Assessment in the Tox21 HCT-116 p53 Agonism Beta-lactamase Assay, Phase 2 (AID 2283591);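 also: actives lower the ATP signal meaning cytotoxicity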
How it was run: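 HCT-116 p53-bla cells (4000/well) rested 5 h at 37C, then received compounds in DMSO (217-fold dilution) for 16 h at 37C, 5% CO2. After the CCF4 read, CellTiter-Glo was added; ATP luminescence was read after 30 min at room temperature.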

[2] = TOX21_p53_BLA_p3_viability: Viability Assessment in the Tox21 HCT-116 p53 Agonism Beta-lactamase Assay, Phase 3 (AID 2283593);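 also: cells exposed to compound for 16 h before reading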
How it was run: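 HCT-116 cells (4000/well) rested 5 h at 37C, then got DMSO compounds by pin tool (217-fold dilution) for 16 h at 37C, 5% CO2. After the bla read, CellTiter-Glo was added and luminescence read at 30 min, room temperature.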

[3] = target: Cellular tumor antigen p53 (Homo sapiens) (UniProt P04637); experiment: TOX21_p53_BLA_p3_ratio: Tox21 HCT-116 p53 Agonism Beta-lactamase Assay, Ratio, Phase 3 (AID 2283596)
How it was run: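 Cells were seeded at 4000/well, rested 5 h at 37C, then dosed with DMSO compound solutions (217-fold dilution) for 16 h. CCF4-AM substrate was loaded for 2 h at room temperature, and the 460/530 nm emission ratio was fitted for gain of signal versus DMSO.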

[4] = TOX21_p53_BLA_p4_viability: Viability Assessment in the Tox21 HCT-116 p53 Agonism Beta-lactamase Assay, Phase 4 (AID 2283597);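 also: hits lower the luminescence signal meaning cytotoxicity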
How it was run: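 4000 HCT116 cells per well; 5 h attachment; compounds from DMSO, 217-fold dilution; 16 h at 37C. Then CCF4-AM, 2 h RT, followed by CellTiter-Glo, 30 min RT, luminescence. Decrease = cytotoxicity.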

[5] = target: Cellular tumor antigen p53 (Homo sapiens) (UniProt P04637); experiment: TOX21_p53_BLA_p5_ratio: Tox21 HCT-116 p53 Agonism Beta-lactamase Assay, Ratio, Phase 5 (AID 2283599)
How it was run: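 HCT-116 cells carrying a p53-inducible beta-lactamase reporter were seeded at 4000 cells/well and dosed after 5 h with compound in DMSO (217-fold dilution). After 16 h at 37C, CCF4-AM substrate was added for 2 h, and the 460/530 nm emission ratio was scored as gain-of-signal versus DMSO.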

[6] = TOX21_p53_BLA_p5_viability: Viability Assessment in the Tox21 HCT-116 p53 Agonism Beta-lactamase Assay, Phase 5 (AID 2283600)
How it was run: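 Decreased CellTiter-Glo luminescence denotes lost viability. Exposure: 16 h at 37C, 5% CO2, with compounds from DMSO stocks diluted 217-fold in wells of 4000 cells.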

[7] = target: Cellular tumor antigen p53 (Homo sapiens) (UniProt P04637); experiment: TOX21_p53_BLA_p4_ratio: Tox21 HCT-116 p53 Agonism Beta-lactamase Assay, Ratio, Phase 4 (AID 2283601)
How it was run: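 HCT116 cells carrying an inducible beta-lactamase reporter were plated at 4000 cells/well, rested 5 h, then exposed to compounds in DMSO (217-fold dilution) for 16 h at 37C. CCF4-AM substrate was loaded 2 h at room temperature; 460/530 nm emission ratio scored gain-of-signal versus DMSO.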

[8] = CEETOX_H295R_MTT_cell_viability: Viability Assessment in the CeeTox HT-H295R MTT Assay (AID 2283718; active = hit-call score of the fitted dose curve at least 0.9, where 1 is the maximum; inactive = score below 0.9)
How it was run: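 H295R cells prestimulated 48 h with 10 uM forskolin, then exposed 48 h to test chemical (0.1% DMSO final). Viability by MTT (0.5 mg/ml, 4 h, 37 C), absorbance 570/650 nm; percent change versus DMSO, bidirectional fit.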

[9] = CEETOX_H295R_11DCORT_noMTC: CeeTox H295R High-throughput Steroidogenesis Assay for 11-Deoxycortisol (11DCORT), maximum tolerated concentration (MTC) filtered results only (AID 2283911; active = hit-call score of the fitted dose curve at least 0.9, where 1 is the maximum; inactive = score below 0.9); conditions: actives raise or lower the signal
How it was run: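 H295R cells were prestimulated 48 h with 10 uM forskolin, then exposed 48 h to chemical (0.1% DMSO final). 11-Deoxycortisol in the medium was measured by MTBE extraction and HPLC-MS/MS, with bidirectional fitting versus DMSO and no MTC filtering of concentrations.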

[10] = CEETOX_H295R_OHPREG_noMTC: CeeTox H295R High-throughput Steroidogenesis Assay for OH-Pregnenolone (OHPREG), maximum tolerated concentration (MTC) filtered results only (AID 2283912; active = hit-call score of the fitted dose curve at least 0.9, where 1 is the maximum; inactive = score below 0.9); conditions: actives raise or lower the signal
How it was run: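 Readout is HPLC-MS/MS quantification of 17alpha-hydroxypregnenolone released by forskolin-stimulated H295R cells over 48 h of chemical exposure, DMSO as baseline.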

[11] = CEETOX_H295R_OHPROG_noMTC: CeeTox H295R High-throughput Steroidogenesis Assay for OH-Progesterone (OHPROG), maximum tolerated concentration (MTC) filtered results only (AID 2283914; active = hit-call score of the fitted dose curve at least 0.9, where 1 is the maximum; inactive = score below 0.9); conditions: actives raise or lower the signal
How it was run: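 Analysis uses all tested concentrations, without maximum-tolerated-concentration screening by MTT. H295R cells, forskolin-primed (10 uM, 48 h), receive chemical for 48 h; hormone in medium measured by HPLC-MS/MS, with bidirectional curve fitting against DMSO.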

[12] = CEETOX_H295R_CORTISOL_noMTC: CeeTox H295R High-throughput Steroidogenesis Assay for Cortisol, maximum tolerated concentration (MTC) filtered results only (AID 2283916; active = hit-call score of the fitted dose curve at least 0.9, where 1 is the maximum; inactive = score below 0.9); conditions: actives raise or lower the signal
How it was run: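 H295R adrenal cells were pre-stimulated 48 h with 10 uM forskolin, then exposed 48 h to test chemical in 0.1% DMSO. Medium cortisol was measured by MTBE extraction and HPLC-MS/MS; bidirectional fit versus DMSO, concentrations not MTC-filtered.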

[13] = CEETOX_H295R_CORTIC_noMTC: CeeTox H295R High-throughput Steroidogenesis Assay for Corticosterone (CORTIC), maximum tolerated concentration (MTC) filtered results only (AID 2283917; active = hit-call score of the fitted dose curve at least 0.9, where 1 is the maximum; inactive = score below 0.9); conditions: actives raise or lower the signal
How it was run: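 Forskolin-stimulated (10 uM, 48 h) H295R cells are dosed 48 h with chemical in DMSO (0.1% final); corticosterone change is quantified by HPLC-MS/MS and fitted bidirectionally against DMSO, unfiltered for MTT-derived MTC.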

[14] = CEETOX_H295R_DOC_noMTC: CeeTox H295R High-throughput Steroidogenesis Assay for DOC, maximum tolerated concentration (MTC) filtered results only (AID 2283918; active = hit-call score of the fitted dose curve at least 0.9, where 1 is the maximum; inactive = score below 0.9); conditions: actives raise or lower the signal
How it was run: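 H295R cells prestimulated 48 h with 10 uM forskolin, then exposed 48 h to test chemical (0.1% DMSO final). Medium 11-deoxycorticosterone extracted with MTBE, quantified by HPLC-MS/MS; bidirectional fit versus DMSO, concentrations not MTC-filtered.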

[15] = CEETOX_H295R_PROG_noMTC: CeeTox H295R High-throughput Steroidogenesis Assay for Progesterone (PROG), maximum tolerated concentration (MTC) filtered results only (AID 2283920; active = hit-call score of the fitted dose curve at least 0.9, where 1 is the maximum; inactive = score below 0.9); conditions: actives raise or lower the signal
How it was run: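 Progesterone synthesis in the human adrenal line H295R is measured by HPLC-MS/MS after 48 h chemical exposure following 48 h forskolin (10 uM) stimulation. Activity in either direction is fitted relative to DMSO.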

[16] = CCTE_Harrill_HTTr_Viability_MCF7: CCTE's 6-hour Cell Viability Assessment for the High-Throughput Transcriptomics (HTTr) Platform, in MCF-7 cells cultured in DMEM + 10% fetal bovine serum, Harrill Lab (AID 2284010; active = hit-call score of the fitted dose curve at least 0.9, where 1 is the maximum; inactive = score below 0.9)
How it was run: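 Read-out is propidium iodide gain of signal by high-content imaging, reflecting membrane integrity loss. Measurements are taken 6 h after dosing, eight concentrations per chemical, with DMSO serving as baseline for bidirectional curve fitting.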

[17] = CCTE_Harrill_HTTr_Apoptosis_MCF7: CCTE's 6-hour Apoptosis Assessment for the High-Throughput Transcriptomics (HTTr) Platform, in MCF-7 cells cultured in DMEM + 10% fetal bovine serum, Harrill Lab (AID 2284011; active = hit-call score of the fitted dose curve at least 0.9, where 1 is the maximum; inactive = score below 0.9)
How it was run: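 MCF-7 cells in DMEM + 10% FBS exposed 6 h to chemicals over an eight-point dilution series. Caspase-3/7 activation imaged by high-content CellEvent Green staining; fitted bidirectionally versus DMSO.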

[18] = TOX21_PR_LUC_Followup_Antagonist_viability: Viability Assessment in the Tox21 HEK293 Progesterone Receptor (PR) Antagonism Luciferase Follow-Up Assay (AID 2283940)
How it was run: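 HEK293-PR-A-luc, 3,000 cells/well; 5 h at 37C/0% CO2; compound pin transfer; 16 h incubation; CellTiter-Glo ATP luminescence, signal loss = cytotoxicity.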

[19] = TOX21_PR_LUC_Followup_Agonist_viability: Viability Assessment in the Tox21 HEK293 Progesterone Receptor (PR) Agonism Luciferase Follow-Up Assay (AID 2283941);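 also: loss of signal means cytotoxicity so actives lower viability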
How it was run: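 Multiplexed viability endpoint of the PR agonist luciferase follow-up: HEK293-PR-A-luc cells treated 16 h at 37C, with viability scored as decrease in CellTiter-Glo ATP signal.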

[20] = target: Thyroid hormone receptor alpha (Rattus norvegicus) + Thyroid hormone receptor beta (Rattus norvegicus) (UniProt P18113+P63059); experiment: TOX21_TR_LUC_GH3_Antagonist_Followup: Tox21 GH3 Thyroid Hormone Receptor Antagonism Luciferase Follow-Up Assay (AID 2283942)
How it was run: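 In a GH3 luciferase reporter line, test chemicals spanning 92 uM to 5nM final are co-incubated 24 h with 1.0 nM T3. Activity is expressed as relative luminescence units and analysed relative to DMSO.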

THRA (gene 7067) = THRA (gene 7067) (UniProt P10827); experiment: TOX21_TRA_COA_Antagonist_Followup_ratio: Tox21 Thyroid Hormone Receptor alpha Antagonism through Coactivator Recruitment Follow-Up Assay, Ratio (AID 2283953)
How it was run: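 GST-TRα LBD 2.5 nM, BSA 0.10%, + cpd; then FITC-SRC-2 peptide 200 nM + Tb-anti-GST Ab 2 nM. TR-FRET ratio 520/495 nm. Norm: DMSO = 0%, T3 = 100%.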

THRB (gene 7068) [21] = target: THRB (gene 7068) (UniProt P10828); experiment: TOX21_TRB_BLA_Antagonist_Followup_ratio: Tox21 Thyroid Hormone Receptor beta Antagonism Beta-lactamase (BLA) Follow-Up Assay, Ratio (AID 2283958)
How it was run: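 Cells were plated and allowed to attach for 5 h, then dosed with compounds in DMSO at 11 concentrations for 18 h at 37C. Beta-lactamase reporter activity was measured via CCF4-AM FRET as the 460:530 nm ratio.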

[22] = TOX21_TRB_BLA_Antagonist_Followup_viability: Viability Assessment in the Tox21 Thyroid Hormone Receptor beta Antagonism Beta-lactamase (BLA) Follow-Up Assay (AID 2283961)
How it was run: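 HEK293T cells with GAL4-human TRβ LBD and UAS-bla reporter, 3,000 cells/well in 2% charcoal-stripped FBS medium; 11-point concentrations in triplicate, 18 h at 37C. Viability from ATP by CellTiter-Glo luminescence, 30 min RT, same plates.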

THRB (gene 7068) [23] = target: THRB (gene 7068) (UniProt P10828); experiment: TOX21_TRB_COA_Antagonist_Followup_ratio: Tox21 Thyroid Hormone Receptor beta Antagonism through Coactivator Recruitment Follow-Up Assay, Ratio (AID 2283967)
How it was run: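 Coactivator (SRC-2) recruitment to purified GST-TRβ ligand-binding domain is monitored by terbium-to-fluorescein energy transfer, emission ratio 520:495 nm. DMSO wells define 0% and T3 wells 100% activity.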

[24] = CCTE_Harrill_HTTr_CellCount_MCF7: CCTE's Cell Proliferation Assessment for the High-Throughput Transcriptomics (HTTr) Platform, Harrill Lab (AID 2284012);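 also: cells exposed to compound for six hours; intended direction is loss of nuclei count meaning fewer cells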
How it was run: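 Cell count served as viability reporter: loss of Hoechst-stained nuclei, counted by high content imaging, marks decreased growth or survival. Exposure was 6 h in MCF-7 cells across eight concentrations, with DMSO as baseline.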

Measured: AC50

Chain of Cellular tumor antigen p53 (Homo sapiens) (P04637 whole entry, looked up): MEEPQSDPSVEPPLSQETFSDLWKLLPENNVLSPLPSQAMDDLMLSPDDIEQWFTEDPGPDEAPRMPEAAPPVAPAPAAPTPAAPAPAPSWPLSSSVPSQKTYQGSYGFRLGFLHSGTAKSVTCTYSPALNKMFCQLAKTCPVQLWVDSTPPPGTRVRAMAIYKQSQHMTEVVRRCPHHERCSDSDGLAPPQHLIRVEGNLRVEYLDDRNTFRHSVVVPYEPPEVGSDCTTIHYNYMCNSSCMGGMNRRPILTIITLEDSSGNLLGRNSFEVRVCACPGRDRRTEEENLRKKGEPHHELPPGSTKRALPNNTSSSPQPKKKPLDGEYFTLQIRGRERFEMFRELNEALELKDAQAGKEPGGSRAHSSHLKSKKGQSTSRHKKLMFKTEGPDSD
Chain of THRB (gene 7068) (P10828 whole entry, looked up, the tested form may be a part): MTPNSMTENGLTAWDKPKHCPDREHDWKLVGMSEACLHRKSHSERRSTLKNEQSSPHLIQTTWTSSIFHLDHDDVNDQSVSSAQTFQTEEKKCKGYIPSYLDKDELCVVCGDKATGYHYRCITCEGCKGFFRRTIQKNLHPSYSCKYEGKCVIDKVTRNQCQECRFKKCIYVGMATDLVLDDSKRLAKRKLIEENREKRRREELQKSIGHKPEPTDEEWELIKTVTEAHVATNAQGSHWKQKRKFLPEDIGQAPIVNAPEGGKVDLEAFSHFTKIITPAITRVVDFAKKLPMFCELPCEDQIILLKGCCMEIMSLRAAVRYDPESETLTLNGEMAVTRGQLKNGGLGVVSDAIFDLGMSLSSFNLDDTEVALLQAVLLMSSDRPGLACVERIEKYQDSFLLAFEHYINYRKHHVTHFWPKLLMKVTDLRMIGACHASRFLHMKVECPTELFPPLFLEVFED
Chain of THRA (gene 7067) (P10827 whole entry, looked up, the tested form may be a part): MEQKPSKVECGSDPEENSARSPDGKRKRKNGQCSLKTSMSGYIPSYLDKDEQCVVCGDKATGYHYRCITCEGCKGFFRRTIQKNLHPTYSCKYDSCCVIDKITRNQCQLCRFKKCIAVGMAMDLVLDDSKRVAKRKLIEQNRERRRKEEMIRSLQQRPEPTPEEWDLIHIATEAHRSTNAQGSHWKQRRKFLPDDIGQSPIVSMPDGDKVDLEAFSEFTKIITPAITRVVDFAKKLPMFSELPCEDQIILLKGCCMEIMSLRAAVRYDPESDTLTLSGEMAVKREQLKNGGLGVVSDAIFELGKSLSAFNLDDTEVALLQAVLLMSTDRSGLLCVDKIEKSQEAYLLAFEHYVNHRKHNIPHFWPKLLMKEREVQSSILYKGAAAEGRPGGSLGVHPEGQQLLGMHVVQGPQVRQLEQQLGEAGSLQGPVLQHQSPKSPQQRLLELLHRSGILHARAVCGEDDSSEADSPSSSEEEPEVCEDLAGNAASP

COc1ccc(OC)c(NC(=O)CC(C)=O)c1
inactive: [1] | [2] | [3] | [4] | [5] | [6] | [7]

CCCC(=O)OC[C@@H](OC(=O)CCC)[C@@H](OC(=O)CCC)[C@H](Cn1c2nc(=O)[nH]c(=O)c-2nc2cc(C)c(C)cc21)OC(=O)CCC
inactive: [1] | [2] | [3] | [4]

CCOC(=O)[C@H](CCc1ccccc1)N[C@@H](C)C(=O)N1Cc2ccccc2C[C@H]1C(=O)O
inactive: [1] | [2] | [3] | [4] | [5] | [6]

CC(C)N=c1cc2n(-c3ccc(Cl)cc3)c3ccccc3nc-2cc1Nc1ccc(Cl)cc1
inactive: [1] | [2] | [3] | [4] | [5] | [6]

CC(C)(C(=O)c1cccnc1)c1cccnc1
inactive: [8] | [14] | [15] | [16] | [17]
active: [9] 35.3 µM | [10] 36.9 µM | [11] 29.1 µM | [12] 1.56 µM | [13] 0.13 µM

COCCOC(=O)C1=C(C)NC(C)=C(C(=O)OC(C)C)C1c1cccc([N+](=O)[O-])c1 (configuration not stated)
inactive: [18] | [19]

C[C@]12CCC(=O)C=C1C=C[C@@H]1[C@@H]2CC[C@@]2(C)[C@H]1CC[C@@]21CCC(=O)O1
inactive: [18] | [19]

CC(C(=O)O)c1ccc(N2Cc3ccccc3C2=O)cc1 (configuration not stated)
inactive: [20] | THRA (gene 7067) | THRB (gene 7068) [21] | [22] | THRB (gene 7068) [23]

C[C@@H]1C[C@H]2[C@@H]3CCC4=CC(=O)C=C[C@]4(C)[C@@]3(Cl)[C@@H](O)C[C@]2(C)[C@@]1(OC(=O)c1ccco1)C(=O)CCl
inactive: THRA (gene 7067) | THRB (gene 7068) [21] | [22] | THRB (gene 7068) [23]

Cc1nc(C)c(C)nc1C
inactive: [16] | [17] | [24]

Cc1cccc(C)c1NC(=O)CN1CCN(CCCC(c2ccc(F)cc2)c2ccc(F)cc2)CC1
inactive: [1] | [2] | [3] | [4] | [7]

NS(=O)(=O)c1cc2c(cc1C(F)(F)F)NC(Cc1ccccc1)NS2(=O)=O (configuration not stated)
inactive: [1] | [2] | [3] | [5] | [6] | [7]

COC(=O)[C@H]1[C@H]2C[C@@H]3c4[nH]c5cc(OC)ccc5c4CCN3C[C@H]2C[C@@H](OC(=O)COc2ccc(OC)cc2)[C@@H]1OC
inactive: [1] | [2] | [3] | [5] | [6] | [7]

CSCCC(N)C(=O)O (configuration not stated)
inactive: [1] | [2] | [3] | [5] | [7]

CC(COC(=O)c1ccccc1)OC(=O)c1ccccc1 (configuration not stated)
inactive: [1] | [2] | [3] | [5] | [6] | [7]
